Six1-Eya2 inh: Six1/Eya2 interaction inhibition | Q15475+O00167 | AlphaScreen GST-Six1/His-Eya2 binding, biochemical; stronger effect = lower value | activity change, % (no concentration beside the values) | hit rate 0.56% among 360,000 | AID 651725; in the data active means activity change below about -65%; inconclusive means mostly about -30% to -63%; further: on the % scale 0 is the no-effect control and ±100 the full control effect
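GST-Six1 + His-Eya2 (5X stock: 250/500 nM); Tris pH 8.0, 300 mM NaCl, 0.05% BSA, 0.02% Tween 20; GSH donor/Ni acceptor beads; 1 h 37 °C dark; AlphaScreen readout.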
CtBP-E1A blk: CtBP/E1A binding inhibition; hit rate 0.49% among 340,000; AID 651724; activity change, % (test concentration not listed); AlphaScreen GST-E1A/His-CtBP binding, 1536-well; stronger effect = lower value; in the data active means activity change below about -65%; inconclusive means mostly about -30% to -63%; further: on the % scale 0 is the no-effect control and ±100 the full control effect
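In 5 uL wells, 23 nL compound meets equimolar GST-E1A and His-CtBP (5X stock 125 nM each) for 2 h, 37 °C. Beads (5X, 50 ug/mL) then 1 h, 37 °C, dark.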
BAZ2B block: BAZ2B (human) inhibition; hit rate 4.4% among 360,000; AlphaScreen BAZ2B-H3K14Ac peptide displacement; Potency, µM (titrated, usually from 114 µM), inactives show at the top dose activity change, negative = inhibition, actives largely listed as inhibitors; Q9UIF8; AID 504333; further: potency means the concentration at half of the fitted maximal effect; on the % scale 0 is the no-effect control and ±100 the full control effect; nearly all actives have a fitted effect of over 60% in size
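BAZ2B 50 nM plus b-H3(5-23)K14Ac 50 nM, PBS pH 7.4/0.01% Tween-20, 30 min RT; compound added (max 110 uM), 30 min RT; streptavidin donor/Ni-chelate acceptor beads 10 ug/mL final, 20 min dark; AlphaScreen read.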
JMJD2A Tudor inh: blocks the human JMJD2A Tudor domain; AlphaScreen JMJD2A-Tudor / H3K4me3 peptide binding; Potency, µM (titrated, usually from 114 µM), for inactives: top-dose activity change, negative = inhibition, most hits filed as inhibitors; hit rate 4.4% among 390,000; further: potency means the concentration at half of the fitted maximal effect; on the % scale 0 is the no-effect control and ±100 the full control effect; nearly all actives have a fitted effect of over 50% in size
G9a inh: inhibitors of human histone lysine methyltransferase G9a | AID 504332 | G9a H3K9 monomethylation, AlphaScreen, 2 h | Potency, µM (highest dose often 102 µM), without a hit: at the top dose activity, negative = inhibition, usual class: inhibitors | hit rate 8.8% among 350,000; further: potency means the concentration at half of the fitted maximal effect; on the % scale 0 is the no-effect control and ±100 the full control effect; nearly all actives have a fitted effect of over 75% in size
Target sequence (Q96KQ7 913-1193 limits assumed): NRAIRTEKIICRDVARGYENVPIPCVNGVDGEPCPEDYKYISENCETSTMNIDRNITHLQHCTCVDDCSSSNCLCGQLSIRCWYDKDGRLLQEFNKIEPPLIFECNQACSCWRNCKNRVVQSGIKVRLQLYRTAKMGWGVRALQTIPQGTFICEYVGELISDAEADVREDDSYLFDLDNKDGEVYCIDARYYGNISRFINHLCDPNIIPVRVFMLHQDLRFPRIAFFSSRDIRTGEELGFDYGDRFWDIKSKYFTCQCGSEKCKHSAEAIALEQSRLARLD
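Using a bead-based AlphaScreen, monomethylated H3K9 product from 2 h room-temperature reactions (G9a 20 nM, peptide 500 nM, SAM 20 uM) was detected with 0.5 ug/mL rabbit anti-H3K9me1 antibody.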
HP1b chromo inh: blocks HP1-beta chromodomain binding to methylated histone tails; AlphaScreen HP1-beta / biotin-H3K9me3 peptide binding; Potency, µM (series often up to 114 µM), for inactives: at the top dose activity change, negative = inhibition, actives largely listed as inhibitors; hit rate 0.56% among 390,000; AID 540317; further: potency means the concentration at half of the fitted maximal effect; nearly all actives have a fitted effect of over 70% in size
Target sequence (P83916 whole entry, looked up): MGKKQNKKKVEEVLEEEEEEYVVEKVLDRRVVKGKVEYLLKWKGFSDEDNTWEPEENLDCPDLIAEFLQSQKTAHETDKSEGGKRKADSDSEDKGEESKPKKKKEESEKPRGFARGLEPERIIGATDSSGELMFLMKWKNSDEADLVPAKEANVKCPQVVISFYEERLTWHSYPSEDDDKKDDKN
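HP1-beta protein (50 nM final) preincubated 30 min at room temperature with biotinylated H3(1-18)K9me3 peptide (50 nM) in PBS pH 7.4, 0.01% Tween-20, then compound added for 30 min. AlphaScreen streptavidin donor/nickel chelate acceptor beads (10 ug/mL final), 30 min dark, luminescence read.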
The depositor's hits bear a star; ? = inconclusive; / = no result given; ! = repeats disagree; [ ] = dose if it differs, or a comment. Most compounds without a hit are left out; they make up all but 10% or so of the library. Unless noted, the call rests on the fitted dose curve; in most records, active means well fitted inhibition curve with a large enough effect; inconclusive means small, poorly fitted or top-dose-only effect; inactive means no such curve, though single readings can be large or run the other way.

SMILES	Six1-Eya2 inh	CtBP-E1A blk	BAZ2B block	JMJD2A Tudor inh	G9a inh	HP1b chromo inh
O=C(c1ccc(Cl)c(S(=O)(=O)N2CCCCC2)c1)N1CCN(c2ccccc2)CC1	-11	3	-28%	-34%	-4%	-6%
c1cc[n+](CCC[n+]2ccccc2)cc1	3	0	0%	?	11µM*	11%
CCCCCCCCN1C(=O)[C@H](CC(=O)NCCCOCCCC)C[C@@]2(C(=O)OC)CCCCC=C12	4	0	/	/	/	/
CCC(CO)Oc1cc(NCc2ccc(Cl)cc2Cl)c2ncn(C(C)C)c2c1 (stereo not drawn)	-12	/	/	40µM*	/	-18%
CN(Cc1ccccc1)C(=O)c1ccc2c(c1)N(Cc1ccccc1F)C(=O)c1ccccc1S2(=O)=O	/	/	-12%	-16%	-40%[59 µM]	19%
Cc1ccc(S(=O)(=O)Nc2ccc3c(c2)CCCN3C(=O)c2cccs2)cc1	/	/	-23%	-28%	3%[59 µM]	-4%
CC(C)c1ccc2c(c1)C1(NN=C(c3ccccc3)S1)C(=O)N2 (stereo not drawn)	?	-17	10µM*	71µM*	18µM*	?
COCC(C)N1CCC(Oc2ccc(C(=O)NCc3ccccn3)cc2)CC1 (stereo not drawn)	2	-4	-1%	-7%	/	33%
FC(F)(F)c1cccc(N2CCC(N=CN3CCCCCC3)=N2)c1	?	/	40µM*	-15%[11.4 µM]	40µM*	?
CCOC(=O)[C@H](CCc1ccccc1)N[C@@H](C)C(=O)N1CCC[C@@H]1C(=O)O	-1	12	?	20µM*	20µM*	-4%
COc1ccc(S(=O)(=O)/N=C2/NC(=O)/C(=C\c3ccco3)S2)cc1	-10	-1	?	-25%	8.9µM*	6%
CCc1ccc2c(c1)C1(NN=C(c3ccc(C)cc3)S1)C(=O)N2 (stereo not drawn)	-27	-19	7.9µM*	50µM*	28µM*	18µM*
COCCN1CCC(CO)C1 (stereo not drawn)	12	8	/	-13%	/	12%
CSc1ccccc1NC(=O)c1cc2ncc(Br)cn2n1	22	0	56µM*	?	35µM*	-10%
CCOc1ccc(NC(=O)CN2CCN(CC(=O)Nc3ccc(C(=O)OC)cc3)CC2)cc1	15	2	9%	0%	32µM*	26%
Oc1c(Cl)cc(Cl)cc1CNc1ccc(Br)cn1	-70*	-75*	11%	46%	-4%[59 µM]	62%
Cc1cn(CC(=O)NCCc2c[nH]c3ccccc23)c(=O)[nH]c1=O	0	3	/	?	/	-27%
CC(C)NC(=O)COc1coc(CN2CCN(c3ccccc3F)CC2)cc1=O	1	3	-3%	-10%	32%[59 µM]	32%
Cn1cnc(S(=O)(=O)N2CCC(C(=O)NCc3ccccc3)CC2)c1	/	/	?	-5%	-5%[59 µM]	-5%
COc1ccc(NC(=O)C(C/C=C(/C)Cl)C(C)=O)cc1 (stereo not drawn)	14	1	7%	-23%[11.4 µM]	24%[59 µM]	?
CSCCOC(=O)C1=C(C)Nc2ccc(C)cc2S1	-29	-22	45µM*	79µM*	25µM*	-67%
Nc1ncnc2c1ncn2[C@@H]1O[C@@H](CO)[C@H](O)[C@H]1O	/	/	/	/	21%[21.5 µM]	/
CCOCCCNC(=O)/C(C#N)=C/c1cc(Br)c(O)c(Br)c1	-4	17	-12%	-12%[11.4 µM]	-10%	2%
CCn1nc(C(=O)OCC(=O)Nc2ncc(Cl)c(C)c2Cl)c2ccccc2c1=O	-16	0	?	?	50µM*	-15%
COc1cc(/C=N/NC(=O)c2ccc(N(C)S(=O)(=O)c3ccccc3)cc2)cc(OC)c1OC	-13	-21	-30%	-8%	-10%[59 µM]	19%
SMILES	Six1-Eya2 inh	CtBP-E1A blk	BAZ2B block	JMJD2A Tudor inh	G9a inh	HP1b chromo inh
c1cc2c3c(cccc3c1)NC(c1ccc3c(c1)OCO3)N2	-5	/	40µM*	40µM*	35µM*	?
Cc1ccc(C)c(N2CCN(C(c3ccccc3)c3nnc(-c4ccccc4F)o3)CC2)c1 (stereo not drawn)	/	/	-18%	-4%	-49%[59 µM]	38%
CN(C)c1ccc(/C=N/NC(=O)c2ccccc2Cl)cc1	-2	-5	-35%	-31%	40µM*	-7%
Fc1ccc(N2CCN(C(=S)NCC3CCCO3)CC2)cc1 (stereo not drawn)	-2	-2	-2%	-8%	/	22%
COc1ccccc1CNC(=O)c1ccc(N2CCOCC2)c([N+](=O)[O-])c1	-2	-4	79µM*	?	-9%[59 µM]	-6%
COc1ccc(C(=O)NC(C)C2CC3CCC2C3)cc1 (stereo not drawn)	20	0	13%	0%	24%	65%
FC(F)(F)c1cnc(C(c2ccccc2)c2ncn[nH]2)c(Cl)c1 (stereo not drawn)	1	0	-13%	-10%	?	23%
COCCOc1cc(NC(=O)c2sccc2Oc2ccc([N+](=O)[O-])cc2F)c(Cl)cc1Cl	?	-19	-32%	-32%	-38%[59 µM]	0%
CCCc1nc2nc(C)c(NS(=O)(=O)c3ccc([N+](=O)[O-])cc3)c(=O)n2[nH]1	8	-7	6%	-5%	79µM*	53%
COc1cc(C2CC(=O)Oc3cc(C)c(Cl)cc32)cc(OC)c1OC (stereo not drawn)	/	/	/	/	21%	/
COc1ccccc1C(=O)Nc1ccc(S(=O)(=O)Nc2ncccn2)cc1	/	/	0%	-8%	3%[59 µM]	35%
Nc1ccc(N(c2ccccc2)c2ccc(N)cc2)cc1	-20	-18	25µM*	16µM*	1.3µM*	40µM*
O=C(CN1CCN(Cc2ccccc2)CC1)c1c[nH]c2ccccc12	-4	-2	-5%	2%[11.4 µM]	40µM*	55%
c1ccc(CNCCN2CCNCC2)nc1	-86*	-72*	16µM*	?	4%	26%
NC(CCc1ccccc1)c1csc(Nc2cnccn2)n1 (stereo not drawn)	?	-67*	/	/	/	/
CNC(=O)OCc1cocc1COC(=O)NC	24	-1	/	/	/	/
O=C(NC(=S)N1CCN(C2CCCCC2)CC1)c1ccccc1	-2	0	-24%	-17%	50µM*	-11%
CCOCCCNCc1ccc(OCc2ccccc2C)c(OC)c1	8	5	-9%	1%	-46%	33%
CC(NS(=O)(=O)c1ccccc1)C(c1cccs1)N1CCOCC1 (stereo not drawn)	5	10	-4%	-6%	4%	34%
CCOc1ccc(NC(=O)CN2CCN(CC(=O)Nc3ccccc3OC)CC2)cc1	-2	/	1%	-4%	45µM*	43%
O=C(CSc1ccc(-c2cccnc2)nn1)Nc1ccccc1C(F)(F)F	0	0	-12%	-9%	12%	29%
CCc1ccccc1NC(=O)Cn1ccn(-c2cc(C)cc(C)c2)c(=O)c1=O	/	/	-9%	-6%	-44%[59 µM]	20%
